Measurements as given in PubChem BioAssay (NCI).
About 79,000 compounds went through this panel and 15% of them were active in at least one assay; those are over-represented in the sample as a whole. Cut-off read from the data, not from the text of the source: active = growth inhibition above about 70%; inactive = the rest. Where a SMILES comes first, the peptide text is derived from it. [ ]: non-standard residue; d: D form. ξ: configuration not given here. ξF = NC(Cc1ccccc1)C(=O)O

What was measured:
[1] = NCI Yeast Anticancer Drug Screen. Data for the rad50 strain (AID 155);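 note: 0% = growth of vehicle-only cultures of the same strain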; conditions: S. cerevisiae rad50 strain growth inhibition; at 50.0 µM; active compounds read high
Method in brief: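 A DNA repair-deficient yeast mutant serves as the test organism; compound-induced growth inhibition is calculated against vehicle-treated cells.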

[2] = NCI Yeast Anticancer Drug Screen. Data for the mec2-1 strain (AID 157); conditions: S. cerevisiae mec2-1 strain, at 50.0 µM, active compounds read high
Method in brief: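 Yeast mec2-1 mutant treated with compound. Readout: growth inhibition vs vehicle controls.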

[3] = NCI Yeast Anticancer Drug Screen. Data for the sgs1 mgt1 strain (AID 161);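 note: 0% = growth of cultures given vehicle only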; conditions: S. cerevisiae sgs1 mgt1 strain, at 50.0 µM, active compounds read high
Method in brief: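 Inhibition of yeast growth, normalised to vehicle-treated controls, is reported for a strain bearing genetic alterations in DNA damage repair.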

[4] = NCI Yeast Anticancer Drug Screen. Data for the cln2 rad14 strain (AID 165);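 note: 0% = growth equal to vehicle treated cultures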; conditions: S. cerevisiae cln2 rad14 strain, at 50.0 µM, active compounds read high
Method in brief: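 cln2 rad14 yeast strain; compound exposure; growth inhibition read vs vehicle controls.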

[5] = NCI Yeast Anticancer Drug Screen. Data for the bub3 strain (AID 167); conditions: S. cerevisiae bub3 mutant strain, at 50.0 µM, active compounds read high
Method in brief: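 Inhibition values come from growth of compound-treated mutant yeast normalised to vehicle-treated controls.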

[6] = NCI Yeast Anticancer Drug Screen. Data for the mlh1 rad18 strain (AID 175); conditions: S. cerevisiae mlh1 rad18 strain growth inhibition; at 50.0 µM; active compounds read high
Method in brief: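 Yeast w/ defined DNA-repair lesions; compound exposure; growth vs vehicle controls → % inhibition.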

Measured: growth inhibition

NC(=S)N/N=C/c1ncccc1N
inactive: [1] 14.8% | [2] 50.6% | [3] 39.2% | [4] 35% | [5] 34.9% | [6] -21.7%

N#Cc1ccccc1C(Cl)(Cl)c1cnccn1
inactive: [1] 9.9% | [2] -6.85% | [3] -10.7% | [4] 29.9% | [5] -0.4% | [6] 20.1%

CC(C)C(=O)CC1(O)C(=O)Nc2ccc([N+](=O)[O-])cc21 (stereo unspecified)
inactive: [1] -9.95% | [2] -0.2% | [3] -7.75% | [4] -34.9% | [5] 4.15% | [6] 2.5%

COc1ccc2c(c1)C(N)=C(c1ccccc1OC)C2=O
inactive: [1] -8.45% | [2] 3.9% | [3] 4.95% | [4] -8.15% | [5] -7.4% | [6] -38.5%

C=C(C)Cc1c(C)c(Cl)cc(Cl)c1OC(=O)Nc1ccccc1
inactive: [1] 31.8% | [2] 9.6% | [3] 30.6% | [4] 9.35% | [5] 29.9% | [6] 19.7%

OCC[N-]CC[N-]CCO.[Cl][Co][Cl]
inactive: [1] 27.8% | [2] 32.1% | [3] 32.7% | [4] 22.9% | [5] 36.6% | [6] 35.2%

CC(=O)C1C(=O)NC(=O)C1=O (stereo unspecified)
inactive: [1] -2.9% | [2] -23.5% | [3] -14.2% | [4] 0.2% | [5] -18.9% | [6] -18.9%

O=C1C2C(C(=O)N1c1ccccc1)C1(c3ccccc3)CCC2(C(=O)c2ccccc2)O1 (stereo unspecified)
inactive: [1] 56.4% | [2] -14.3% | [3] 39.6% | [4] -16.4% | [5] 9.05% | [6] 23.4%

COc1cccc(N=N/C(=N/NC(=O)c2cc(Cl)ccc2O)c2ccc(N(CCC#N)CCC#N)cc2C)c1
inactive: [1] -18.9% | [2] -16.8% | [3] -18.9% | [4] -18.6% | [5] -17.9% | [6] -47.6%

Cc1ccccc1NC(=O)NN
inactive: [1] -32.1% | [2] -24.1% | [3] -31.4% | [4] 10.8% | [5] -16.6% | [6] -5.35%

CCOC(=O)C1=NN(c2ccccc2)C(=O)/C1=C\N1CC(=O)NC1=S
inactive: [1] -19.4% | [2] -14.2% | [3] -31.5% | [4] -10.2% | [5] 9.85% | [6] -32.1%

CN(C)C(=O)OCC1COc2ccccc2O1 (stereo unspecified)
inactive: [1] 15% | [2] -23.6% | [3] -23.1% | [4] -70.2% | [5] -11.1% | [6] -12.6%

CN(C)C(=O)CCOc1cccc2ccccc12
inactive: [1] 16.6% | [2] -3.1% | [3] -16% | [4] -69.5% | [5] -20.8% | [6] 1%

CCC([NH-])(CC)C[NH-].[Cl][Pt+2][Cl]
inactive: [1] 2.3% | [2] 13.4% | [3] -31.4% | [4] -1.45% | [5] -14.1% | [6] -44.6%

N=C(N)c1ccncc1
inactive: [1] -0.6% | [2] 5.75% | [3] 8.45% | [4] -32% | [5] 4.75% | [6] -1.95%

CCCCSCC(N)C(=O)OC (stereo unspecified)
inactive: [1] 19.1% | [2] -11.2% | [3] 4% | [4] -65.5% | [5] 3.75% | [6] 2.8%

CCCCCC(=O)OCC(Br)CBr (stereo unspecified)
inactive: [1] -7.6% | [2] -10.6% | [3] 22.5% | [4] -23.1% | [5] 40.5% | [6] 1.1%

CCO/C=C1/N=C(c2ccccc2Cl)OC1=O
inactive: [1] 10.2% | [2] 5.25% | [3] -1.05% | [4] -30.1% | [5] -17.1% | [6] 14.3%

NC(Cc1ccccc1)C(=O)NCC(=O)O (stereo unspecified) (H-[ξF]-Gly-OH)
inactive: [1] -7.45% | [2] 8.65% | [3] -6.35% | [4] -26.4% | [5] -11.7% | [6] -12.3%

Cc1ccc(C)c(C(=O)c2ccccc2)c1C(=O)O
inactive: [1] -24.6% | [2] 7.8% | [3] 12.8% | [4] -29.9% | [5] 7.7% | [6] -4.15%

COc1cc([N+](=O)[O-])ccc1NC(=O)Nc1nccs1
inactive: [1] 5.75% | [2] 29.9% | [3] 11.9% | [4] -9.25% | [5] 22.4% | [6] -37.3%

OCCN(Cc1ccccc1)C(c1ccccc1)C(O)c1ccccc1 (stereo unspecified)
inactive: [1] -2.8% | [2] 7.65% | [3] 24.2% | [4] 29.2% | [5] 1.7% | [6] 1.3%

CC(=O)OC(OC(C)=O)c1ncccc1C(=O)OC(C)C
inactive: [1] -14.6% | [2] -13.2% | [3] -14.7% | [4] 10.8% | [5] -8.45% | [6] -21.7%

CCOC(=O)CCC1(CCC(=O)OCC)CCCCCCCCC(CCC(=O)OCC)(CCC(=O)OCC)C(=O)C1=O
inactive: [1] 12.9% | [2] 12.3% | [3] -14.7% | [4] 38% | [5] -4.7% | [6] -1.3%

N#C/C(=C\C1CCCC([N+](=O)[O-])C1)C1CCC([N+](=O)[O-])CC1 (stereo unspecified)
inactive: [1] -0.55% | [2] 5.3% | [3] -7.15% | [4] -6.5% | [5] -5.05% | [6] 2.85%

CCOC(=O)c1ccc(NCC2CNc3ccccc3N2)cc1 (stereo unspecified)
inactive: [1] 36.2% | [2] -11.2% | [3] 17.7% | [4] -8.35% | [5] 23.2% | [6] 18.2%

C/C(=N/O)c1sc(-c2nc(C)c(/C(C)=N\O)s2)nc1C
inactive: [1] -1.7% | [2] -19.3% | [3] 4.7% | [4] 4.85% | [5] -6.6% | [6] 3.05%

O=C1Cc2ccccc2CN1
inactive: [1] -6.95% | [2] 13.3% | [3] -3.5% | [4] 19.6% | [5] 2.15% | [6] 32.3%

O=C(O)CCC(=O)c1ccc(O)cc1
inactive: [1] -0.2% | [2] -27% | [3] -7.1% | [4] -14.7% | [5] -14% | [6] 13.6%

CCOC(=O)C(O)(C#CC(C)C)C1CCCC1 (stereo unspecified)
inactive: [1] -15% | [2] 13% | [3] -4.65% | [4] 5% | [5] -6.4% | [6] -6.65%

CS(=O)(=O)Nc1ccc(NS(C)(=O)=O)cc1
inactive: [1] 1.6% | [2] 17.5% | [3] 4.45% | [4] 1.75% | [5] 2.9% | [6] -13.2%

CCCCC1OCCOC1C1COCCO1 (stereo unspecified)
inactive: [1] -7.25% | [2] -21.9% | [3] -10.8% | [4] -6% | [5] 2.55% | [6] 6.7%

O=C(NCCO)Nc1ccc2c(c1)OCCOCCOCCOCCO2
inactive: [1] -0.95% | [2] 4.8% | [3] -2.65% | [4] 14.1% | [5] 1.75% | [6] 5.9%

CCc1ccccc1NC(=O)Nc1cc(C)ccn1
inactive: [1] 25.6% | [2] 12.9% | [3] 21.8% | [4] 21.3% | [5] 32% | [6] 27.9%

CCOC(=O)c1cc(O)cc(=O)n1C1OC(COC(=O)c2ccccc2)C(OC(=O)c2ccccc2)C1OC(=O)c1ccccc1 (stereo unspecified)
inactive: [1] 49.5% | [2] -19.4% | [3] 32.6% | [4] 3.35% | [5] -9.15% | [6] -10.8%

COC1=C(N)C(=O)c2nc(C)ccc2C1=O
inactive: [1] 45.8% | [2] 44.4% | [3] 55.5% | [4] -3.9% | [5] 56.9% | [6] 66.5%

CCCc1ccccc1[N+](=O)[O-]
inactive: [1] 0.25% | [2] -14.9% | [3] -10.5% | [4] -4.35% | [5] 8.7% | [6] -7.1%

O=c1[nH]nc(Sc2ccccc2)c2nncn12
inactive: [1] 15.7% | [2] -1.05% | [3] -5.45% | [4] -16.6% | [5] -4.7% | [6] 24.6%

c1ccc(C(CCN2CC3CCC(CC3)C2)c2ccccc2)cc1
inactive: [1] 14.6% | [2] -21.4% | [3] -17.9% | [4] -22.6% | [5] -21.9% | [6] 22.6%

O=C(OCc1ccccc1CN1CCCC1)c1ccc(Br)cc1
inactive: [1] 11% | [2] -6.05% | [3] -9.9% | [4] -16.9% | [5] 20.1% | [6] -17.9%

CC1(C)N=C(Oc2ccccc2)n2nccc2N1
inactive: [1] -12.6% | [2] -15.6% | [3] -14.6% | [4] 2.55% | [5] -18.3% | [6] -29.6%
